Bioassay records (PubChem)
A selection: hits, their analogues and other compounds. The true share with any hit is near 10%.
PLK1 PBD block: qHTS for Inhibitors of PLK1-PDB (polo-like kinase 1 - polo-box domain): Primary Screen. hit rate 2.8% among 360,000. Plk1 PBD binding of FITC phosphopeptide, fluorescence polarization. Serine/threonine-protein kinase PLK1 (Homo sapiens), P53350. Potency, µM, inactives show max response, negative = inhibition, usual class: inhibitors. AID 720504, 2013; also: potency is read from the fitted curve at half-maximal effect; series mostly up to about 57 µM; nearly all actives have a fitted effect of over 65% in size
Target sequence (P53350 whole entry, looked up, the tested form may be a part): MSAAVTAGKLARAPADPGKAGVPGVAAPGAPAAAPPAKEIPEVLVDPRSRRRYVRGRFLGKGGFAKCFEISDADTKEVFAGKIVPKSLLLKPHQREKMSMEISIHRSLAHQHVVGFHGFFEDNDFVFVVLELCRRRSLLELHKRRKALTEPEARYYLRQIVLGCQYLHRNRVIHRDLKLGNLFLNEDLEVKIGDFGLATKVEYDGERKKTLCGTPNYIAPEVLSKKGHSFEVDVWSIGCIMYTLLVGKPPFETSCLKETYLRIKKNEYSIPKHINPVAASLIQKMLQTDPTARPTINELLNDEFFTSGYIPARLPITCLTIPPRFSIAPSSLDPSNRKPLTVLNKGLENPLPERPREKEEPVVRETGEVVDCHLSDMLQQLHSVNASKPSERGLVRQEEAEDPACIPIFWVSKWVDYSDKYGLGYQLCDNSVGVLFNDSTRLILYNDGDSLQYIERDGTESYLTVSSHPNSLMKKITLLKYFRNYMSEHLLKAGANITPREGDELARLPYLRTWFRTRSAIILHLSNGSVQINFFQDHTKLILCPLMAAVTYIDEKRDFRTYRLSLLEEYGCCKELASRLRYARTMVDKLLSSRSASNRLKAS
Sfp inh: qHTS Assay for Inhibitors of Bacillus subtilis Sfp phosphopantetheinyl transferase (PPTase); Potency, µM, inactives show largest response in the series, negative = inhibition, hits mostly inhibitors; hit rate 3.5% among 310,000; 4'-phosphopantetheinyl transferase ffp (Bacillus subtilis), Q9F4F7; AID 1490, 2009; Biochemical Sfp PPTase activity, qHTS;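 also: the enzyme is Sfp with the accession as filed and its product quenches rhodamine fluorescence; potency is read from the fitted curve at half-maximal effect; 0% = enzyme reaction without inhibitor and -100% = no enzyme wells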
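Buffer: 50 mM Hepes-Na pH 7.6, 10 mM MgCl2, 0.01% Nonidet P-40, 0.01% BSA. Enzyme 15 nM, pre-exposed to compound 15 min; substrates then added and fluorescence change tracked over 30 min.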
CCT modulator: High-Throughput Screening for Modulators of Cytosolic Chaperonin Activity; purified chaperonin ATPase assay, HTRF ADP detection, 30 min; activity change, % (concentration not given with the values), hits read low; hit rate 0.3% among 360,000; AID 651819, 2012; in the data active = activity change below about -30%
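Nucleotide hydrolysis assay: TRiC at 20–40 nM final (set by batch activity) with 10 uM ATP, 30 min at 37 °C, in presence of 76 uM compound. Detection by competitive ADP HTRF, 30 min ambient.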
VDR inhibitor: Inhibitors of the vitamin D receptor (VDR): qHTS; Vitamin D3 receptor (Homo sapiens), P11473; VDR-SRC2-3 peptide fluorescence polarization, 2 h; Potency, µM, for inactives: max response, negative = inhibition, hits mostly inhibitors; hit rate 0.93% among 400,000; AID 504847, 2011; also: potency is read from the fitted curve at half-maximal effect
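Fluorescence polarization assay of small-molecule disruption of VDR binding to coregulator peptide SRC2-3. Compounds and controls pin-transferred, then read after 2 h incubation at ambient room temperature.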
Mm-Cpn inhibitor: Inhibitors of TCP-1 ring complex (TRiC) of Methanococcus maripaludis (MmCpn): qHTS; Potency, µM (highest dose often 76.9 µM), without a hit: top-dose activity, negative = inhibition, actives largely listed as inhibitors; Chaperonin Mm-Cpn (Methanococcus maripaludis); hit rate 0.031% among 330,000; purified Mm-Cpn ATPase, ADP Transcreener TR-FRET; also: potency is read from the fitted curve at half-maximal effect; nearly all actives have a fitted effect of over 80% in size
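25 nM Mm-CPN + cpd, 10 min 37°C; + 10 uM ATP, 30 min 37°C; buffer 30 mM Tris pH 7.4, 100 mM KCl, 5 mM MgCl2, 1 mM DTT; Transcreener ADP HTRF detection 30 min RT.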
G9a block: qHTS Assay for Inhibitors of Histone Lysine Methyltransferase G9a; hit rate 8.8% among 350,000; AID 504332, 2011; G9a H3K9 monomethylation, AlphaScreen, 2 h; Potency, µM (series often up to 102 µM), without a hit: at the highest dose activity, negative = inhibition, usual class: inhibitors; also: potency is read from the fitted curve at half-maximal effect; nearly all actives have a fitted effect of over 75% in size
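Methyltransferase reactions run at room temperature for 2 h (20 nM enzyme, 500 nM biotin-H3K9 peptide, 20 uM SAM) after a 15 min compound preincubation; product detected by AlphaScreen beads and anti-H3K9me1 antibody.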
Numbers without * were called inactive; ? = inconclusive; . = not tested or not shown; ! = not active in a repeat; [ ] = dose if it differs, or a comment. Unless noted, calls follow the shape of the dose curve; as a rule, active = well fitted curve in the direction sought with a large enough effect; inconclusive = small, poorly fitted or top-dose-only effect, or another doubt; inactive = no such curve, though single readings can be large; an effect the other way counts as inactive or inconclusive. Unless noted, % is scaled to controls: 0 for no effect and ±100 for the full control effect.

SMILES	PLK1 PBD block	Sfp inh	CCT modulator	VDR inhibitor	Mm-Cpn inhibitor	G9a block
COc1cccc(C(=O)NCCS(=O)(=O)NCc2ccco2)c1	-9%	.	1	5%	0%	20µM*
COc1ccc2cc(-c3nnc(Nc4ccccc4)s3)c(=O)oc2c1	.	.	.	4%	.	-5%[59 µM]
CC1(C)Nc2ccc(O)cc2-c2c1ssc2=S	27µM*	45µM*	-4	?	-7%	8.9µM*
COC(=O)c1[nH]c(C)c(/C(O)=C2\C(=O)C(=O)N(CCCN3CCOCC3)C2c2ccccn2)c1C (configuration not stated)	-16%	50µM*	-1	8%	1%	?
Nn1c(SCC(=O)NCCC2=CCCCC2)nnc1-c1cccnc1	-5%	.	-1	-8%	2%	45µM*
Cc1ccc(NC(=O)CCn2c(=O)c3cccn3c3ccccc32)c(Cl)c1	.	.	.	-4%	.	-26%[59 µM]
N#Cc1c(N)sc2c1CCN(CCc1ccccc1)C2	-13%	-4%	-1	-8%	-2%	-20%[59 µM]
CC1=C(CC/C(C)=N/NC(N)=S)C(C)(C)CCC1	?	45µM*	-2	?	0%	?
O=C(Nc1ccc2c(c1)CCC2)c1cccc(S(=O)(=O)N2CCN(c3ccccc3)CC2)c1	0%	0%	-1	18%	-17%	10µM*
CCN(CC)C(=O)c1c(NC(=O)c2ccccc2F)sc2c1CCC(C(C)(C)C)C2 (configuration not stated)	.	.	.	-10%	.	-39%[59 µM]
CCCCC1CN2C(CCC(C)C2c2ccc(Br)cc2)C(=O)O1 (configuration not stated)	.	17%	.	.	.	.
CC1=NN(c2ccccc2)C(=O)C1C(=O)c1ccc(Cl)cc1 (configuration not stated)	-7%	11%	-3	-2%	0%	40µM*
Cc1nn(-c2nnc(NC3CCCCC3)nn2)c(C)c1Br	-3%	3%	2	2%	-3%	22µM*
COc1ccccc1C1CC(c2ccc(Cl)cc2)Nc2ncnn21 (configuration not stated)	27µM*	-2%	2	-20%	-1%	?
CCOC(=O)c1ccc(NC(=O)C(=O)NCc2ccc(/C=C(/C#N)C(=O)NCCOC)o2)cc1	5%	4%	-3	-18%	1%	-35%
C=CCOC(=O)C(=O)/C=C/c1coc2ccccc2c1=O	?	45µM*	0	14µM*	.	-117%[59 µM]
Cc1n[nH]c(=S)n1/N=C/c1cccc(OCc2ccccc2)c1	-17%	?	-1	3%	2%	.
O=C1CCN(CCc2ccccc2)CCN1CCSc1ccccc1	3%	-1%	-5	-13%	-5%	.
COc1ccc(NC(=O)CN2C(=O)CCc3cc(S(=O)(=O)N4CCOCC4)ccc32)c(OC)c1	.	.	.	-6%	.	6%[59 µM]
COc1ccc([C@]23Cc4ccccc4C(O2)c2c(cc(C)n(Cc4ccccc4)c2=O)O3)cc1	.	7%	.	.	-2%[15.4 µM]	9%[2.33 µM]
CN/C(=C\[N+](=O)[O-])NCCSCc1ccc(CN(C)C)o1	5%	11%	-1	-14%	1%	11µM*!
Cc1ccc(C)c2c1c1ccccc1n2C	2%	5%	-1	9%	0%	.
CCOC(=O)CCN1C(=O)[C@H]2[C@H]3[C@H](O)[C@H](O)C/C(=N/NC(=O)OCC)[C@@H]3CC[C@@H]2C1=O	.	16%	.	.	.	.
O=C1C=CC(=O)N1	30µM*	.	-3	40µM*	1%	2µM*
O=C(Nc1cccc(N2CCCC2)c1)c1cccs1	-9%	11%	0	-1%	-10%	3.2µM*
O=C(CSc1nc2ccccc2[nH]1)Nc1nc(-c2cccc(Br)c2)cs1	-11%	7%	1	-15%	-3%	?
Cn1c(=O)c(C(=O)COC(=O)c2cc(C(F)(F)F)nc3ccccc23)c(N)n(Cc2ccccc2)c1=O	.	14%	.	.	-1%	?
